This is a sample that favours compounds with a hit; in the whole collection about 4% have one here.
TRPM1 prom inh: reduces MITF-dependent TRPM1 promoter luciferase signal | SK-MEL-5 TRPM1 promoter luciferase, 24 h | inhibition, % at 12.5 µM | 330,000 tested, 0.83% active;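 active means mean inhibition across replicates of 60% or more, whatever share of single replicates reaches that level; inconclusive means some that reach 60%, reason not given; inactive means mean inhibition across replicates below 60%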
MITF TRPM1 HTS: activators of MITF-driven TRPM1 promoter activity in SK-MEL-5 cells. SK-MEL-5 TRPM1-promoter luciferase, 24 h; % of positive control, neutral wells = 0. activation, % at 12.5 µM. 300,000 tested, 0.75% active. AID 588334;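 active means mean activation of at least 80% with every replicate also reaching 80%; inconclusive means mean reaches 80% but some replicate falls short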;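 further: 0% = neutral control wells and 100% = parthenolide positive control wells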
Wnt act: Wnt/beta-catenin pathway activation; activation, % at 9.35 µM; AID 743398; 300,000 tested, 1.2% active; Wnt/beta-catenin reporter cell assay, activator, plate reader; in the data active means activation above about 30%, passing the limit was not always enough; inconclusive means no clear call, values can overlap the other calls;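 further: 0% = neutral control wells and 100% = positive control wells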
PAX8 reporter: PAX8 transcriptional activity inhibition | AID 652154 | RMG-I TPO-luciferase reporter, SteadyGlo, 24 h | inhibition, % at 12.6 µM | 360,000 tested, 1.2% active;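 active means mean replicate inhibition at least 60% with every replicate also reaching 60%; inconclusive means only one of the two criteria is met; inactive means mean below 60% and not all replicates reaching 60%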;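 further: luciferase light reporting Pax8 driven TPO promoter activity; plate controls were median of neutral control wells for no effect and mitoxantrone controls for full effect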
EWS-Fli block: inhibitors of EWS/Fli oncoprotein transcriptional activity; 350,000 tested, 0.67% active; AID 651661; inhibition, % at 12.6 µM; A673 NR0B1-luciferase reporter, viability-normalised;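 active means mean inhibition of at least 50% after viability correction, with every replicate also passing that limit; inconclusive means mean reaches 50% but only one of two replicates passes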;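 further: firefly luciferase signal divided by Alamar Blue viability fluorescence both relative to DMSO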
esBAF inh: inhibitors of esBAF chromatin remodeling in mouse ES cells; 350,000 tested, 2% active; Bmi1-luciferase knock-in reporter, 24 h; 100% = twice the neutral-well signal; reporter increase, % at 12.5 µM; in the data active means activation above about 40%; inconclusive means no clear call, values can overlap the other calls;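 further: 0% = median of the plate's neutral control wells and 100% = double that signal; a rise in the Bmi1 reporter signal indicates esBAF inhibition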
An asterisk follows results filed as active; ? = inconclusive; . = no result shown.

SMILES	TRPM1 prom inh	MITF TRPM1 HTS	Wnt act	PAX8 reporter	EWS-Fli block	esBAF inh
Cc1cccc(-c2nnc3sc(-c4ccccc4)nn23)c1	-81.1	?	-14.4	.	.	41.9*
COc1ccccc1N1CCN(C(=O)c2[nH]c(C(F)(F)F)nc2-c2ccccc2)CC1	.	.	-12.6	37.3	71.8*	-28.2
Nc1nc(-c2ccc(NC(=O)c3ccco3)cc2)cs1	9.5	-5.9	42.1*	-15.7	6.3	-66.7
Cc1ccc(C)c(OCc2cc(C(=O)N3CC[C@@H]4CCCC[C@H]4C3)no2)c1	-23.7	22.4	17.4	-157.8	.	54.4*
C=CCOc1ccc(/C(O)=C2/C(=O)C(=O)N(CCCn3ccnc3)C2c2ccco2)cc1 (stereo unspecified)	8.9	-9.4	-1.9	-88.5	-1.6	6.3
CO[C@H]1CN(C)C(=O)c2cc(NC(=O)Nc3cccc(F)c3)ccc2OC[C@@H](C)NC[C@@H]1C	.	.	.	.	-1.1	-1.1
CCn1c(O)c(/C=C2\C=Nc3ccccc32)sc1=O	-57.1	58.3	39.0*	-187.7	-19.1	76.6*
CC(C)CC1C(C#N)=C(N)Oc2n[nH]c(-c3ccccc3)c21 (stereo unspecified)	-8.9	1.5	32.2*	.	.	0.1
C[C@H]1CN([C@@H](C)CO)C(=O)c2cc(NC(=O)NC3CCCCC3)ccc2O[C@H]1CN(C)C(=O)Nc1ccc2c(c1)OCO2	.	.	.	8.4	5.5	1.2
CC(C)(C)S(=O)(=O)c1cnc(-c2ccccn2)nc1N	-25.4	1.9	3.6	-2.5	-9.1	.
Cn1nccc1C(=O)N/N=C/c1ccccc1[N+](=O)[O-]	-52.4	50.1	41.4*	-87.5	-51.3	39.7
Cc1nn(CC(=O)Nc2ccc3c(c2)OCO3)c(C)c1Cl	-24.3	20.2	5.8	-6.5	-28.0	11.0
CCNC(=O)C[C@@H]1CC[C@H]2[C@@H](COC[C@H](O)CN2C(=O)CC)O1	.	.	.	1.1	-4.9	-3.9
CNC[C@H]1Oc2ncc(C#CC3CCCCC3)cc2C(=O)N([C@@H](C)CO)C[C@H]1C	.	.	.	-0.2	-14.6	-2.8
O=C(N/N=C/c1ccccc1C(F)(F)F)c1ccc(O)cc1	-86.5	85.7*	3.1	-142.1	-128.7	.
C=C(C)CNC(=S)Nc1nc2c(cc1C(=O)OCC)CCCC2	-80.4	83.1*	29.6	-148.0	-64.9	61.5*
Nc1c(-c2ccccc2)cnc2ncnn12	7.1	.	.	.	.	8.5
CC(=NNC(=S)N(Cc1ccccn1)Cc1ccccn1)c1cnccn1	79.8*	-78.9	-6.6	20.9	6.5	.
Cc1ccc2sc(N(CCCN(C)C)C(=O)c3nc4ccccc4s3)nc2c1C	34.4	-31.8	0.8	12.1	21.4	-5.9
O=C(Nc1ccc2c(c1)OCO2)c1cc(-c2ccc(O)cc2)on1	-72.7	77.5	21.0	-187.0	-91.6	46.4*
COc1ccc(N(C(=O)c2ccco2)C(C(=O)NC2CCCC2)c2ccncc2)cc1 (stereo unspecified)	-11.3	18.2	0.0	-0.3	2.0	0.7
Cn1c(Cn2cnc([N+](=O)[O-])n2)nnc1SCC(=O)Nc1ccccc1	-14.9	15.1	-2.4	81.4*	-2.7	-4.0
COC(=O)C1=C(C)N(Cc2cccc(C(F)(F)F)c2)C(=NCC2CC2)NC1c1cccc(C(F)(F)F)c1 (stereo unspecified)	.	.	-28.2	89.4*	45.1	.
O=C(C[C@@H]1C=C[C@@H](NC(=O)c2ccc(F)cc2)[C@H](CO)O1)NCCc1ccncc1	.	.	.	-12.6	0.2	-1.9
COCCCNC(=O)C(=O)NC1CCCCCC1	-14.1	19.3	-0.3	-33.9	7.9	7.2
SMILES	TRPM1 prom inh	MITF TRPM1 HTS	Wnt act	PAX8 reporter	EWS-Fli block	esBAF inh
N/N=C(/Cc1nc2ccccc2[nH]1)c1ccc([N+](=O)[O-])cc1	-23.4	25.2	38.4*	-177.2	-70.6	.
S=C(Nc1cccc2ccccc12)Nc1cccc2ccccc12	19.5	-22.3	-5.6	-1.7	-45.4	9.0
Cn1cc([N+](=O)[O-])c(C(=O)Nc2ccc(C3CCCCC3)cc2)n1	5.3	-4.9	46.0*	20.8	-66.8	.
C[C@@H]1CN([C@H](C)CO)C(=O)c2cccc(NC(=O)c3ccc(-c4nccs4)cc3)c2O[C@@H]1CN(C)Cc1ccncc1	.	.	.	-7.5	-6.7	-1.7
CCCn1c2c(c(=N)c3c1CCC3)CCC2	10.5	.	-1.2	18.9	21.4	.
CN(C)S(=O)(=O)Oc1cccc(C(=O)Nc2ccc(Cl)cc2)c1	-4.0	5.0	-4.1	-126.1	.	18.7
CS(=O)(=O)N1C[C@@H]2N[C@H](C1)[C@@H]2c1ccc(-c2ccccc2)cc1	.	.	.	75.6*	0.8	.
Cc1ccccc1S(=O)(=O)NCC[C@H]1CC[C@@H](NC(=O)C2CCC2)[C@H](CO)O1	.	.	.	8.9	13.4	5.0
COC(=O)c1ccc(COC(=O)c2ccc(C)c(S(=O)(=O)N3CCCCC3)c2)cc1	-87.6	96.2*	9.2	-174.7	-2.4	42.7*
Oc1ccc(Br)cc1/C=N/N1CCCCC1	-104.4	110.2*	3.1	-63.6	.	.
COC(=O)c1cc(C)nc(Nc2nc(C(N)Cc3ccc(Cl)cc3)cs2)n1 (stereo unspecified)	.	.	641.5*	-2.7	-0.9	1.1
COc1ccccc1-c1ccc2c(c1)O[C@H](CN(C)CC1CC1)[C@H](C)CN([C@@H](C)CO)S2(=O)=O	.	.	.	.	5.7	.
C[C@@H]1CN([C@@H](C)CO)C(=O)c2cc(NC(=O)CCC(F)(F)F)ccc2O[C@@H](C)CCCCO[C@H]1CN(C)Cc1ccc(Cl)c(Cl)c1	.	.	.	47.3	15.6	7.8
O=C(Nc1ccc(N2CCCCC2)cc1)c1ccc(F)cc1	-27.1	.	8.3	.	.	-1.3
O=C(c1ccco1)N1CCN(Cc2ccc(F)cc2Cl)CC1	-54.9	50.9	7.4	-8.5	-87.4	45.9*
CC(=O)N1CC(=O)N2[C@H](C1)[C@H](c1ccc(-c3ccncc3)cc1)[C@@H]2CO	.	.	.	9.3	-5.9	.
CO[C@H]1CN(C)C(=O)c2ccc(NC(=O)NC(C)C)cc2OC[C@H](C)N(CC2CC2)C[C@H]1C	.	.	.	-3.0	-0.4	1.5
C[C@@H]1CN([C@@H](C)CO)C(=O)c2cc(NC(=O)Nc3ccc4c(c3)OCO4)ccc2O[C@@H]1CN(C)C(=O)Nc1ccccc1	.	.	.	-5.7	-15.0	-4.3
O=C(OCc1ccccc1)c1ccc(NCc2cc(O)ccc2O)cc1	81.4*	.	-1.6	59.2	61.9*	.
COc1ccc2c3c(n(C)c2c1)[C@H](CO)N(C(C)=O)CC31CCN(C(=O)NC(C)C)CC1	.	.	.	.	-9.5	.

Screening data (PubChem)
